Assay results reported in PubChem BioAssay (EPA / NIEHS).
Inconclusive results are not listed. The source made the active and inactive calls. How the source made its calls: active means hit-call score of the fitted dose curve at least 0.9, where 1 is the maximum; inconclusive means response in the unintended direction; inactive means score below 0.9.

target: human RAR-related Orphan Receptor beta (RORb), RORB (gene 6096) (UniProt Q92753); assay: ATG_RORb_TRANS: Attagene TRANS-FACTORIAL HepG2 Assay for human RAR-related Orphan Receptor beta (RORb) (AID 2283010)
Method in brief: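 HepG2 cells transiently transfected with GAL4-UAS reporter units expressing chimeric NR-Gal4 protein; reporter mRNA measured 24 h after dosing by RT-PCR, 6-FAM labelling and capillary electrophoresis. Gain-of-signal fitted relative to DMSO baseline.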

Sequence of human RAR-related Orphan Receptor beta (RORb), RORB (gene 6096) (Q92753 whole entry, looked up, the tested form may be a part): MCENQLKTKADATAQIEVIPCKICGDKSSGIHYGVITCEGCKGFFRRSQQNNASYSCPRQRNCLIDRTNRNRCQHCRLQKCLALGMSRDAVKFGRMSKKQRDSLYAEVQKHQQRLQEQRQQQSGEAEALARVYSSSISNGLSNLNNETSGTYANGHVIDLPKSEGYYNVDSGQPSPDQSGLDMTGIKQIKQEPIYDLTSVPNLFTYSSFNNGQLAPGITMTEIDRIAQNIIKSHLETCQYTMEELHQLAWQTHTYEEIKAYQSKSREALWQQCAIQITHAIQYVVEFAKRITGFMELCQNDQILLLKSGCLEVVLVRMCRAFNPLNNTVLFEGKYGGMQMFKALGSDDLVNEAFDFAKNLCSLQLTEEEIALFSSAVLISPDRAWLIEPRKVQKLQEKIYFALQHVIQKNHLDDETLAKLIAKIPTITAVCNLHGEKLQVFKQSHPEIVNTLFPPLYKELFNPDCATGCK

| SMILES | outcome |
| --- | --- |
| CC(=O)CC(=O)N(C)C | inactive |
| CN(C)C | inactive |
| Cc1ccc(C(C)(C)O)cc1 | inactive |
| CC1=CCC(C(C)(C)O)CC1 (configuration not stated) | inactive |
| CCCCN(CCCC)CCCCCCN(CCCC)CCCC | inactive |
| NC(N)=S | inactive |
| CCOC(=O)C(=O)OCC | inactive |
| C=CCOCC(O)CO (configuration not stated) | inactive |
| C=COCC1CCC(COC=C)CC1 (configuration not stated) | inactive |
| CCCOC(=O)CC | inactive |
| CC(C)(C)c1cc(CCC(=O)OCCSCCOC(=O)CCc2cc(C(C)(C)C)c(O)c(C(C)(C)C)c2)cc(C(C)(C)C)c1O | inactive |
| COc1cc(OC)c2ccc(=O)oc2c1 | inactive |
| CC(C)CCOC(=O)CC(C)C | inactive |
| CCCCCCCCSCc1cc(C)c(O)c(CSCCCCCCCC)c1 | inactive |

target: human RAR-related Orphan Receptor gamma (RORg), RORC (gene 6097) (UniProt P51449); assay: ATG_RORg_TRANS: Attagene TRANS-FACTORIAL HepG2 Assay for human RAR-related Orphan Receptor gamma (RORg) (AID 2283011)
Method in brief: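 Chimeric RORg-Gal4 transactivation in transfected HepG2; 24 h exposure; RT-PCR/capillary electrophoresis readout of reporter mRNA, DMSO baseline.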

Sequence of human RAR-related Orphan Receptor gamma (RORg), RORC (gene 6097) (P51449 whole entry, looked up, the tested form may be a part): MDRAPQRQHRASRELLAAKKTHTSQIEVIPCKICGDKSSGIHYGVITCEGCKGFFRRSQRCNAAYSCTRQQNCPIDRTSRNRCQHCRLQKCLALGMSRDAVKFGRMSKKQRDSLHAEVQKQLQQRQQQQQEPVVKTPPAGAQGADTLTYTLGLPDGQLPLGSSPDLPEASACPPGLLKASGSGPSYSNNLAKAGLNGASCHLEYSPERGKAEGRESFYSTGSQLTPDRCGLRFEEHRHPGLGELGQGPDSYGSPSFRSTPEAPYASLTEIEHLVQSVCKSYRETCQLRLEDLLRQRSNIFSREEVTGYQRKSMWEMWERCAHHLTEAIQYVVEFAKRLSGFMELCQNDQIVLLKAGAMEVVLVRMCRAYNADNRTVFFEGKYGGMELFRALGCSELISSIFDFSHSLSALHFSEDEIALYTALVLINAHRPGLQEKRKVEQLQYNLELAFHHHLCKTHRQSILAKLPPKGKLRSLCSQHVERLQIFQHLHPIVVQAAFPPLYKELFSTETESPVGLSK

| SMILES | outcome |
| --- | --- |
| CC(=O)CC(=O)N(C)C | inactive |
| CCCCCCC(O)CCOC(C)=O (configuration not stated) | inactive |
| Cc1ccc(C(C)(C)O)cc1 | inactive |
| CC(C)N(c1ccccc1)C(C)C | inactive |
| C=CC(C)CCCC(C)(C)O (configuration not stated) | inactive |
| CC(CO)c1ccccc1 (configuration not stated) | inactive |
| CCCC1CCC(=O)CC1 | inactive |
| CCCCCCCCSCc1cc(C)c(O)c(CSCCCCCCCC)c1 | inactive |
| CC(C)(O)C(=O)c1ccc(OCCO)cc1 | inactive |

target: Retinoic acid receptor RXR-alpha (Homo sapiens) (UniProt P19793); assay: ATG_RXRa_TRANS: Attagene TRANS-FACTORIAL HepG2 Assay for human Retinoid X Receptor alpha (RXRa) (AID 2283012)
Method in brief: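 HepG2 cells transiently transfected with GAL4-UAS reporter units and chimeric RXRa-Gal4 protein, treated 24 h. Reporter mRNA measured by RT-PCR, fluorescent labelling, HpaI digestion and capillary electrophoresis. Induction fitted against DMSO.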

Sequence of Retinoic acid receptor RXR-alpha (Homo sapiens) (P19793 whole entry, looked up, the tested form may be a part): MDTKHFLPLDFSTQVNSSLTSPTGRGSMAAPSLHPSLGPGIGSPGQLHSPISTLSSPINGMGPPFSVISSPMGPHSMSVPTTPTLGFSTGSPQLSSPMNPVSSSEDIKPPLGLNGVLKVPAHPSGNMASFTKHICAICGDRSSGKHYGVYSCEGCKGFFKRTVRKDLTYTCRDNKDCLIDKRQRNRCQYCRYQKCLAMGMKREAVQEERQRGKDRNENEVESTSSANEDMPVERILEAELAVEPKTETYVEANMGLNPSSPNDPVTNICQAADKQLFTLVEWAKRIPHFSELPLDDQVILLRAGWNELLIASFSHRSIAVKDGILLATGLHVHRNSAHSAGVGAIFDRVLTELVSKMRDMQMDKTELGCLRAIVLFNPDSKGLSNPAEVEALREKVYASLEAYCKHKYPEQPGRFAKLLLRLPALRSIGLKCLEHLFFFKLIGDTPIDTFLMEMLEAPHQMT

| SMILES | outcome |
| --- | --- |
| CC(CO)(CO)[N+](=O)[O-] | inactive |
| CC(=O)CC(=O)N(C)C | inactive |
| CCCCCCC(O)CCOC(C)=O (configuration not stated) | inactive |
| C=C(C)CCCC(C)CCO (configuration not stated) | inactive |
| Cc1ccncc1 | inactive |
| CCCc1ccc(N)cc1 | inactive |
| Cc1ccc(C(C)(C)O)cc1 | inactive |
| C=CC(C)CCCC(C)(C)O (configuration not stated) | inactive |
| C=CCOCC(O)CO (configuration not stated) | inactive |
| CCOC(=O)CC(C)C | inactive |
| NC(=O)c1cnccn1 | inactive |
| C=COCC1CCC(COC=C)CC1 (configuration not stated) | inactive |
| CCCOC(=O)CC | inactive |
| CC(C)(C)c1cc(CCC(=O)OCCSCCOC(=O)CCc2cc(C(C)(C)C)c(O)c(C(C)(C)C)c2)cc(C(C)(C)C)c1O | inactive |
| CC1=CCC(C(C)C)=CC1 | inactive |
| C=CCOC(=O)/C=C\C(=O)OCC=C | inactive |
| CCOC(=O)CC1(C)OCC(C)O1 (configuration not stated) | inactive |
| CCCC1CCOC(C)S1 (configuration not stated) | inactive |
| O=C(O)c1ccco1 | inactive |
| COc1cc(OC)c2ccc(=O)oc2c1 | inactive |
| CC(C)CCOC(=O)CC(C)C | inactive |
| CCCCCCCCSCc1cc(C)c(O)c(CSCCCCCCCC)c1 | inactive |
| CC(C)(O)C(=O)c1ccc(OCCO)cc1 | inactive |
| CCCCCCCOC(C)=O | inactive |
